Values without a mark were called inactive.
Experiments:
Assay in all cases: log2 ratio of Biotin-Ahx-Ub-VS probe labelling (fragment/DMSO); higher = less target engagement (more negative = stronger competition), active = hit call of the paper (q ≤ 0.05, log2 ratio ≤ -1)
Details in all cases: compound concentration: 200 uM; treatment time: 3 h
USP42 = molecular target: T1, USP42 (UniProt Q9H9J4)
T1 sequence (whole entry): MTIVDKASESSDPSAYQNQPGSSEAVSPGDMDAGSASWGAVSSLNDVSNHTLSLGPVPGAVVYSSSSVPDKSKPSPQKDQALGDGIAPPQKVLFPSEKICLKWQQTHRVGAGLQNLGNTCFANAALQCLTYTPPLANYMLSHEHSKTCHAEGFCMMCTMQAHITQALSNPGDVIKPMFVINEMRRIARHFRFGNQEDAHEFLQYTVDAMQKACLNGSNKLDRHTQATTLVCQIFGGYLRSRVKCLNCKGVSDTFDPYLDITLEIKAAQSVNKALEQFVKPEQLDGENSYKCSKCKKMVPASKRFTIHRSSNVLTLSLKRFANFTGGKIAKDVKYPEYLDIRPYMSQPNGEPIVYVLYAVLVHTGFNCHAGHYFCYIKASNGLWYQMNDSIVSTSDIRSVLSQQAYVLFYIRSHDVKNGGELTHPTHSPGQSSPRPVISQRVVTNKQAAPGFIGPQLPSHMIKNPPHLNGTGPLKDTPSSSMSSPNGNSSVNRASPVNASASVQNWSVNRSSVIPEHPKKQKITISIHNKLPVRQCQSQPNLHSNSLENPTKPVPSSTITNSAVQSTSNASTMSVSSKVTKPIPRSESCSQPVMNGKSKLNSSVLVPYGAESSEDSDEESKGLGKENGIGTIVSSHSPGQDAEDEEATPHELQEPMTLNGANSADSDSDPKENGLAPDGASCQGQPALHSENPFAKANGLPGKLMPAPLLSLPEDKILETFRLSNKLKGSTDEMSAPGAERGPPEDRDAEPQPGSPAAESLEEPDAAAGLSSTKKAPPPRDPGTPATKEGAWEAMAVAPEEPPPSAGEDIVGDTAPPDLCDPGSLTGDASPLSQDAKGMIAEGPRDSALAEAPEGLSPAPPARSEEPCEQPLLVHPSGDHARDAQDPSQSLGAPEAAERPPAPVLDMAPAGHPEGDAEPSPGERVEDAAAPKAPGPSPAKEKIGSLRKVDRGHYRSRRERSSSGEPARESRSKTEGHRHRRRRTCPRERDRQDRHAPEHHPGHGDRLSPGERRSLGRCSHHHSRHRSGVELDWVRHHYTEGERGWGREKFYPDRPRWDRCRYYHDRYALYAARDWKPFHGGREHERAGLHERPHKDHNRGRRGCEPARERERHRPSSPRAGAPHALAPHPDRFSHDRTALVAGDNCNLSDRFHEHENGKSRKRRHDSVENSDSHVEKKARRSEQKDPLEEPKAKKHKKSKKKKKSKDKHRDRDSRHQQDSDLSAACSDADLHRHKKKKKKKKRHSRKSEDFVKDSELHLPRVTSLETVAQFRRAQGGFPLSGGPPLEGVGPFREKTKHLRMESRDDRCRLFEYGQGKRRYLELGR
Outline: (§1)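 Global-median-normalised Spectronaut label-free quantities were compared by unpaired t-test, and values are average log2 ratios of fragment over vehicle. Only proteins with ≥2 unique peptides were used. HEK293T lysate (495 µg per sample) was treated in triplicate with fragment at 200 µM or vehicle for 3 h and then with Biotin-Ahx-Ub-VS at 0.5 µM final for 1 h. Labelled DUBs were then NeutrAvidin-enriched, digested with LysC and trypsin, and run by diaPASEF LC-MS/MS.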

USP46 = USP46 (UniProt P62068)
Outline: as §1

USP47 = molecular target: T2, USP47 (UniProt Q96K76)
T2 sequence (whole entry): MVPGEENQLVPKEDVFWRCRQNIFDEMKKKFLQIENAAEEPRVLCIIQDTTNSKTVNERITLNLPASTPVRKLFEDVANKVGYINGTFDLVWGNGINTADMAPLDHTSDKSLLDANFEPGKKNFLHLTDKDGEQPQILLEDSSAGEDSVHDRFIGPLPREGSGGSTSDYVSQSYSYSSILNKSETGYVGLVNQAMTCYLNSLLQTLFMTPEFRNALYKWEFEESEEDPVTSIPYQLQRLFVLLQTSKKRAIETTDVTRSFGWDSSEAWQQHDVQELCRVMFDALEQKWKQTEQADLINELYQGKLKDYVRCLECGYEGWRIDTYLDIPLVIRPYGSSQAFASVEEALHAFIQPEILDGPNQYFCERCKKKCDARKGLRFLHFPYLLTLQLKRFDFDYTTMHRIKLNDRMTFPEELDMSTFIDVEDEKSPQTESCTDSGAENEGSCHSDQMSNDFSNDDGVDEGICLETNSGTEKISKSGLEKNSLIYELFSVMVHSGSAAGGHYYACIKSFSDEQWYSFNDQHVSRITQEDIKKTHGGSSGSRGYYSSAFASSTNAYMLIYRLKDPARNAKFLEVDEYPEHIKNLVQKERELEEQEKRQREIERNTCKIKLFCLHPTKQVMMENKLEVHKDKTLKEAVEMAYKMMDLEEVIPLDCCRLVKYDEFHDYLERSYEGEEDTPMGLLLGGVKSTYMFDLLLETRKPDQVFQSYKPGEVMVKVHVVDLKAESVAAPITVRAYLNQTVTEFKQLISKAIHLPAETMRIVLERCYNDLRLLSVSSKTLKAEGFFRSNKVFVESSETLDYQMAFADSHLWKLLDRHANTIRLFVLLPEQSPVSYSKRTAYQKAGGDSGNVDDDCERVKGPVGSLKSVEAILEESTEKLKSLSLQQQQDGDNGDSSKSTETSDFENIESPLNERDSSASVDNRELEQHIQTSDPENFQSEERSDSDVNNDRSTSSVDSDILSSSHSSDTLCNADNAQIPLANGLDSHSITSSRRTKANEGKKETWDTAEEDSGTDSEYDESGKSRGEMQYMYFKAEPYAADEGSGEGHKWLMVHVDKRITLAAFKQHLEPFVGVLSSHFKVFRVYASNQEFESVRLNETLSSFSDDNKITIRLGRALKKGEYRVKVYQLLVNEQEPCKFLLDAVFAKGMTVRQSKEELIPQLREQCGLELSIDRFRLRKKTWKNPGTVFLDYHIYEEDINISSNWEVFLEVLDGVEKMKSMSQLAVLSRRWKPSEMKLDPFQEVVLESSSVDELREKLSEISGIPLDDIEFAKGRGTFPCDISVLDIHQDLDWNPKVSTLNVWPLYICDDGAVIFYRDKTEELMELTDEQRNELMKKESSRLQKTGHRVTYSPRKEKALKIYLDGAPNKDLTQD
Outline: as §1

USP48 = molecular target: T3, USP48 (UniProt Q86UV5)
T3 sequence (whole entry): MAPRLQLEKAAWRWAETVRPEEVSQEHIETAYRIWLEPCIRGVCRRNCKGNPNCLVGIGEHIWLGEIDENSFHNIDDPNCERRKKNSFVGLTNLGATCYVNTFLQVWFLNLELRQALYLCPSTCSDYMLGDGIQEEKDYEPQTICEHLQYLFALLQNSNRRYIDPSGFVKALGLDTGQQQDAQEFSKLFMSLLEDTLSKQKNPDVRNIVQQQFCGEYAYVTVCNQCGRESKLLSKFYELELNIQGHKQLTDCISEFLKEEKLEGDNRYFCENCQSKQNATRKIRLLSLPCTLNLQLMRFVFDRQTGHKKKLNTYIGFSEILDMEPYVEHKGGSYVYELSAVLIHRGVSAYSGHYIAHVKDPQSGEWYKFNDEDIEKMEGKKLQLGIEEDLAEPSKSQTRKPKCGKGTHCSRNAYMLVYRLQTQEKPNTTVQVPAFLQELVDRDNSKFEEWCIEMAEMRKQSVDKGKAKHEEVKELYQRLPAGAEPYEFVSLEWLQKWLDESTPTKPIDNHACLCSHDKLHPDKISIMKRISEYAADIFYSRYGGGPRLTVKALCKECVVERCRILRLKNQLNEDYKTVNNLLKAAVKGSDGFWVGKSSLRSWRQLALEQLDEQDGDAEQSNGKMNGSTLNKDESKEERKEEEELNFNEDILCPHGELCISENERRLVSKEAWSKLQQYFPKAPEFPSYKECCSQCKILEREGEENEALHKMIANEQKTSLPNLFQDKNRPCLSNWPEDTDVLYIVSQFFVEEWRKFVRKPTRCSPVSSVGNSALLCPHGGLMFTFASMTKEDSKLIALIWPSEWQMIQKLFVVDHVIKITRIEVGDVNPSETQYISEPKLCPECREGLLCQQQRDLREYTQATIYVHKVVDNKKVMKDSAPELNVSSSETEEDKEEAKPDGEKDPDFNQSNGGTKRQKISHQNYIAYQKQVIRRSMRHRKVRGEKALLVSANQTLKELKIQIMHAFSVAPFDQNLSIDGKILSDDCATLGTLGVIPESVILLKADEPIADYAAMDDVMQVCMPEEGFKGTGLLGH
Outline: as §1

USP5 = molecular target: T4, USP5 (UniProt P45974)
T4 sequence (whole entry): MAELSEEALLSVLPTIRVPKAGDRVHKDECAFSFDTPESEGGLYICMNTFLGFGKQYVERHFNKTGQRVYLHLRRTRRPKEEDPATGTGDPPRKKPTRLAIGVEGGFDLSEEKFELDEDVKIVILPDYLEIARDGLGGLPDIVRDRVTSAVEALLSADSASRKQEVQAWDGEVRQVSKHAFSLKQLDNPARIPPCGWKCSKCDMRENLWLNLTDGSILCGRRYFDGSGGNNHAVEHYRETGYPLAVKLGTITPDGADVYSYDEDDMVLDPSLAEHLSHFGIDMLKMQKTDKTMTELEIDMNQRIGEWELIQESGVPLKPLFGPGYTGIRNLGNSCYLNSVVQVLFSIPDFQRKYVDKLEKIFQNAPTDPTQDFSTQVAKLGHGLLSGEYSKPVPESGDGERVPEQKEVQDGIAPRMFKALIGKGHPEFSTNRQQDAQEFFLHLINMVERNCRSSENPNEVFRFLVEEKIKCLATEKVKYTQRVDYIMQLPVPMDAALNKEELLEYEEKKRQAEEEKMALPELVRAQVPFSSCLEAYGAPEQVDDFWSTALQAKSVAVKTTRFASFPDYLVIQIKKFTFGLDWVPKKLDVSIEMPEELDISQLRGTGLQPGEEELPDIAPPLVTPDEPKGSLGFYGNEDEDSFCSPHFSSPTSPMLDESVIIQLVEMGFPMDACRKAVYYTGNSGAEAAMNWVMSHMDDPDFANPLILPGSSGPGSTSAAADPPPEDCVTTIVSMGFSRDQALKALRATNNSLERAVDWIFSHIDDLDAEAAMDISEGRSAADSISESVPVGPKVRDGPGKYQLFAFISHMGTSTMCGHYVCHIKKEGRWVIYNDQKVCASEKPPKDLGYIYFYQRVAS
Outline: as §1

USP54 = USP54 (UniProt Q70EL1)
Outline: as §1

USP7 = USP7 (UniProt Q93009)
Outline: as §1

USP8 = molecular target: T5, USP8 (UniProt P40818)
T5 sequence (whole entry): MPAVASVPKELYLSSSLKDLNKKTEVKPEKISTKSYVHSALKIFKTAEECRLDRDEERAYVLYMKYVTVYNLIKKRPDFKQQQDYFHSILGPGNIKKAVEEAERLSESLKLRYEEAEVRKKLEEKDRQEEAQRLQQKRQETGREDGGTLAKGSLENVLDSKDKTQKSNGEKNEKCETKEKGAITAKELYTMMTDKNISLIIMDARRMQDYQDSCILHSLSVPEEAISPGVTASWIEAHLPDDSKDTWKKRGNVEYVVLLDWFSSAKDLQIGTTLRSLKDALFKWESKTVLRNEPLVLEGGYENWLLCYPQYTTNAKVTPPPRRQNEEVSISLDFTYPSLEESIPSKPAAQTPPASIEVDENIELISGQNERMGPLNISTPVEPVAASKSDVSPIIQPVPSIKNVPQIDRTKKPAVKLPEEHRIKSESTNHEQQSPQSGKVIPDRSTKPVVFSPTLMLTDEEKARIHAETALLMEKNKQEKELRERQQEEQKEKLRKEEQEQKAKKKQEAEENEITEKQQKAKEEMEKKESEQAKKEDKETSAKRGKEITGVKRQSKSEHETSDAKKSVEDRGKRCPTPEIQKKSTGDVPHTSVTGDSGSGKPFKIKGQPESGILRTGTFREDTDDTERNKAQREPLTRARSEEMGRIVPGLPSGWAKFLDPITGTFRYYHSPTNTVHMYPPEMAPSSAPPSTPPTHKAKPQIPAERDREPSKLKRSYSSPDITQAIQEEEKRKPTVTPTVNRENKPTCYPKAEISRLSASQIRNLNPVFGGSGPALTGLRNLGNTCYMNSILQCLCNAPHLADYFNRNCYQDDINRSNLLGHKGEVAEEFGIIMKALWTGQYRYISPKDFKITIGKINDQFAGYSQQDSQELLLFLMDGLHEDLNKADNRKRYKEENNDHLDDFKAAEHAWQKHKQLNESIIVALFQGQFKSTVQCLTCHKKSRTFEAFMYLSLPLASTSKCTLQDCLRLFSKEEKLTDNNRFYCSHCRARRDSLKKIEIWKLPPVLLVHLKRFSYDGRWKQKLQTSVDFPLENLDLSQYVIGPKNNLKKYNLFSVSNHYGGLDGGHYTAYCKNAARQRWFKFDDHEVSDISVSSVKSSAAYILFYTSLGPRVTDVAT
Outline: as §1

USP9X = USP9X (UniProt Q93008)
Outline: as §1

UniProt O00487 = molecular target: UniProt O00487
Outline: as §1

Chain of USP54 (Q70EL1 whole entry): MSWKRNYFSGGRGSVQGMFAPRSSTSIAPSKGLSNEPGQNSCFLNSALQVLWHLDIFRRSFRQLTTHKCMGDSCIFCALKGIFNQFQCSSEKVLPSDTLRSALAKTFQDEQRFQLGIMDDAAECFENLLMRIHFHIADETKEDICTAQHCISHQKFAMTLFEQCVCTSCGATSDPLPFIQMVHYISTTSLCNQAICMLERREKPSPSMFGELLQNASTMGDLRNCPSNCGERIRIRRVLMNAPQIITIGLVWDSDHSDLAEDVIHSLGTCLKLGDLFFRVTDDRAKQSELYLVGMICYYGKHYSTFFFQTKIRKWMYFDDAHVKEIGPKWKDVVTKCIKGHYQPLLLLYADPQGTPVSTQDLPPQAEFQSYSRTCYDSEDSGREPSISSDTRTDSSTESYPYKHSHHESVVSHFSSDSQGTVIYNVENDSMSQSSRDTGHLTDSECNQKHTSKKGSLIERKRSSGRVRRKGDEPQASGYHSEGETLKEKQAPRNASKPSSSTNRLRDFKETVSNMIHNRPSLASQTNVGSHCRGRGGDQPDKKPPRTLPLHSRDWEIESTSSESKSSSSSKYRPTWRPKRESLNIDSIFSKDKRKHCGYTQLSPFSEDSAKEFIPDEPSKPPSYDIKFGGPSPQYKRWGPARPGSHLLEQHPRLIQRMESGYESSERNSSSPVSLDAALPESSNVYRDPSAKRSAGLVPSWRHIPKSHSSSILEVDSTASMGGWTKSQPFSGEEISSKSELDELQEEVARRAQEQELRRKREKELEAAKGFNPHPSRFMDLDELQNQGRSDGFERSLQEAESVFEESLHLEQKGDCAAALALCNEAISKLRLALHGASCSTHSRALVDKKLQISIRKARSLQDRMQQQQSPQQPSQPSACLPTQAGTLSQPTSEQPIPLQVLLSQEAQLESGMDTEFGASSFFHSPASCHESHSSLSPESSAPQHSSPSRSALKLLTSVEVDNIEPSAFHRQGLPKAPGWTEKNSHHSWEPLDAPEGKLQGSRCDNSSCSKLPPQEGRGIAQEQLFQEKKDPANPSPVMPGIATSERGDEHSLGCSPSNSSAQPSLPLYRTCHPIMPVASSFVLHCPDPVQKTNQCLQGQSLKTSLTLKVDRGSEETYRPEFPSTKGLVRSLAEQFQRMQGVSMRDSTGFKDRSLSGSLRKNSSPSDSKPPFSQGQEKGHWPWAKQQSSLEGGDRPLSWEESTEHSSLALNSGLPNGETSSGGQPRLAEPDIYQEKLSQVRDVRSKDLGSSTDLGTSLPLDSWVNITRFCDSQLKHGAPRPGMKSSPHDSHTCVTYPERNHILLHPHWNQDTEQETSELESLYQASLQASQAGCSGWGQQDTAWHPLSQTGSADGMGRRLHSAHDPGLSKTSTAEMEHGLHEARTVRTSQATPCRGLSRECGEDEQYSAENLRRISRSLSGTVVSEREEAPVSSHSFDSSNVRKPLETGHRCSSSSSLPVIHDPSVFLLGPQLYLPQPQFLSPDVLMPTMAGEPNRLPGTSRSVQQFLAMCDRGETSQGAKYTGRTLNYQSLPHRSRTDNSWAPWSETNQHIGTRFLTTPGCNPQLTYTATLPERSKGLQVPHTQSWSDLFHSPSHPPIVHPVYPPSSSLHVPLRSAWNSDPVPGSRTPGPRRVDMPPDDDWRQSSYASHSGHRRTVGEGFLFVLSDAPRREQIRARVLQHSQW
Chain of USP7 (Q93009 whole entry, looked up): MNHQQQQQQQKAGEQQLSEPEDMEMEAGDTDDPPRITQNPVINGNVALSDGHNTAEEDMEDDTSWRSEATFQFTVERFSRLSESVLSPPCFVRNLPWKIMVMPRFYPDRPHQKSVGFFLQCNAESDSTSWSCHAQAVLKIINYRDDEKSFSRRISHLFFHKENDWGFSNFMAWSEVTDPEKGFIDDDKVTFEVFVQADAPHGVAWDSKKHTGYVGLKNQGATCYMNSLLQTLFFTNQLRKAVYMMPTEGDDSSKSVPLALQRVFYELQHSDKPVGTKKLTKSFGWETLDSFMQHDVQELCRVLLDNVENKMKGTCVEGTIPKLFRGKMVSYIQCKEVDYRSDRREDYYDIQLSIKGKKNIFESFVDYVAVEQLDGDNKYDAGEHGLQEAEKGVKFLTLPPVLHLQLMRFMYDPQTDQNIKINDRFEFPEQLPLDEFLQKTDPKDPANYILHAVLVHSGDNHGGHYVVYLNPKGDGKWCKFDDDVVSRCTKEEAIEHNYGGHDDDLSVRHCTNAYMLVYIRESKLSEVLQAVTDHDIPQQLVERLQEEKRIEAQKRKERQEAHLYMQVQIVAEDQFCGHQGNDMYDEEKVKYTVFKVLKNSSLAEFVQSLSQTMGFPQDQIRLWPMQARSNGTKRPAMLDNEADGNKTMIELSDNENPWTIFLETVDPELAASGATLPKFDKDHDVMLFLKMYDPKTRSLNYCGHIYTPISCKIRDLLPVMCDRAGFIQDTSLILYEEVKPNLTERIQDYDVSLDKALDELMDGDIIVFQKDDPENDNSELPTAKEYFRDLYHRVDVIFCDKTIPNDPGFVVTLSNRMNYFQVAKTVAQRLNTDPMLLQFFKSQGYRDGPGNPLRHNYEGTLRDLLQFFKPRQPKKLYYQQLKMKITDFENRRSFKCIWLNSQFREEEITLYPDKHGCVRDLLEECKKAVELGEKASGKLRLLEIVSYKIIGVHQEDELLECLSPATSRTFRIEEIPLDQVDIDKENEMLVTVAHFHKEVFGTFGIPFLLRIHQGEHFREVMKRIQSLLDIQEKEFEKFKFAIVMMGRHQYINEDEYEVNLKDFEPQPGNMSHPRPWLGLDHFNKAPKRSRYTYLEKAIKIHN
Chain of UniProt O00487 (O00487 whole entry): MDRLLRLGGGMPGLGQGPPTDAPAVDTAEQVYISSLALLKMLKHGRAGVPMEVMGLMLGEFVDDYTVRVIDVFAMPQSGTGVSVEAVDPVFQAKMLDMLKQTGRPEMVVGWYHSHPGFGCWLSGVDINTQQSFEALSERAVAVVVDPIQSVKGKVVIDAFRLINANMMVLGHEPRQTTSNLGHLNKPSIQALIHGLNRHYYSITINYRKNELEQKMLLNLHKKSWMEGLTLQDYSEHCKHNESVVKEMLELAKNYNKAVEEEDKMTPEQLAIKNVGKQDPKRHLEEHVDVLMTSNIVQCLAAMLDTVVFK
Chain of USP46 (P62068 whole entry): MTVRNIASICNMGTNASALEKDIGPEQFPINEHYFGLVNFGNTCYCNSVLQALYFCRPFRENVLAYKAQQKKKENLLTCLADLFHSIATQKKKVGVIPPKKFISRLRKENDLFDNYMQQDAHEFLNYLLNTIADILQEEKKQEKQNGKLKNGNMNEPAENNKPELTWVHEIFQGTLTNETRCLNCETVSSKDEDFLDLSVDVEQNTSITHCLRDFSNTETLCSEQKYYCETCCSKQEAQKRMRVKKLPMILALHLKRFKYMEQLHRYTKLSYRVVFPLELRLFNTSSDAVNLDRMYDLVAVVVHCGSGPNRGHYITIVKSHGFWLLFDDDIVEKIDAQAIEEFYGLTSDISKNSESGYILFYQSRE

SMILES	log2 ratio of Biotin-Ahx-Ub-VS probe labelling (USP42)	log2 ratio of Biotin-Ahx-Ub-VS probe labelling (USP46)	log2 ratio of Biotin-Ahx-Ub-VS probe labelling (USP47)	log2 ratio of Biotin-Ahx-Ub-VS probe labelling (USP48)	log2 ratio of Biotin-Ahx-Ub-VS probe labelling (USP5)	log2 ratio of Biotin-Ahx-Ub-VS probe labelling (USP54)	log2 ratio of Biotin-Ahx-Ub-VS probe labelling (USP7)	log2 ratio of Biotin-Ahx-Ub-VS probe labelling (USP8)	log2 ratio of Biotin-Ahx-Ub-VS probe labelling (USP9X)	log2 ratio of Biotin-Ahx-Ub-VS probe labelling (UniProt O00487)
Cc1cc(Cl)ccc1NC(=O)CCl	-0.0727	-0.0701	-0.176	-0.173	-0.0552	-0.075	-0.304	0.0468	-0.0827	-0.165
O=C(CCl)N1CCN(c2nc3ccccc3o2)CC1	0.952	-0.372	-0.362	-0.829	-0.993	-0.173	-1.99 (active)	-0.223	-0.248	-0.0834
O=C(CCl)Nc1cc(Cl)ccc1C(=O)O	-0.11	0.0628	0.0765	0.232	0.436	0.0975	0.19	-0.256	-0.165	-0.0135

From the supplement of paper PMC11732987, “Enantioselective OTUD7B fragment discovery through chemoproteomics screening and high-throughput optimisation” (Communications Chemistry, 2025)
